# From PubChem BioAssay
# Activity calls are given as the source filed them. Unless noted, the rule behind the calls is not given here.
# What was measured:
# [1] = resazurin metabolic signal in HepG2 cells – cell-based, resazurin fluorescence, 24 h, PK04 Diversity Set, profiling panel (AID 1172); details: HepG2 viability, higher = more signal; note: test concentration not given here
# [2] = budding yeast growth changes without added modifier – OD600, strain BY4716, 24 h, basal condition, primary screen (AID 1173); details: S. cerevisiae BY4716 growth, OD600, 24 h; higher = more signal, called active from +8 up or from −8 down
# [3] = viability profiling in MM1S myeloma cells – cell-based, resazurin fluorescence, basal, 24 h, PK04 Diversity Set, profiling panel (AID 1174); details: higher = more signal, called active from +8 up or from −8 down;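 note: MM1S multiple myeloma cell line; test concentration not given here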
# [4] = target: Dihydroorotate dehydrogenase (quinone), mitochondrial (Plasmodium falciparum (isolate 3D7)) (UniProt Q08210); assay: inhibition of P. falciparum DHODH – biochemical, C-terminal His tag, absorbance 600 nm, primary screen (AID 1175); details: PfDHODH enzyme, DCIP absorbance 600 nm; higher = more signal, called active from +8 up or from −8 down;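 note: recombinant parasite enzyme with a five histidine tag at its C terminus; test concentration not given here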
# [5] = inhibition of PAO1 biofilm formation – strain PAO1, LB-PBS medium, absorbance 600 nm, primary screen (AID 1176); note: test concentration not given here; details: P. aeruginosa PAO1 growth/biofilm, A600, 12 h; higher = more signal
# [6] = growth modulation of vineyard yeast isolate – strain RM11-1a, OD600, basal, 24 h, primary screen (AID 1177);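 note: cultures grown under basal conditions with no added stressor; test concentration not given here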; details: S. cerevisiae RM11-1a growth, OD600, 24 h; higher = more signal, called active from +8 up or from −8 down
# [7] = growth of efflux-deficient E. coli DRC39 – strain DRC39, OD650, 24 h, E. coli filamentation inducers, primary screen (AID 1178);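 note: growth measured as culture turbidity by optical density at 650 nm; test concentration not given here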; details: E. coli DRC39 acrAB, higher = more signal, called active from +8 up or from −8 down
# [8] = growth of efflux-deficient E. coli DRC39 – strain DRC39, OD650, 48 h, E. coli filamentation inducers, primary screen (AID 1179);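 note: screen aims at cell division blockers that make cells filament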; details: E. coli DRC39 delta-acrAB growth, higher = more signal, called active from +8 up or from −8 down
# [9] = viability profiling in RPMI8226 myeloma cells – cell-based, resazurin fluorescence, basal, 24 h, PK04 Diversity Set, profiling panel (AID 1180); details: higher = more signal;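 note: RPMI8826 multiple myeloma cell line at 5000 cells per well; test concentration not given here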
# [10] = target: E3 ubiquitin-protein ligase XIAP (Homo sapiens) (UniProt P98170); assay: small molecules binding XIAP protein – biophysical, small-molecule microarray, fluorescence 635 nm, primary screen (AID 1181); details: higher = more signal;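 note: score merges 667 nm emission and signal to noise over triplicate slides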
# E3 ubiquitin-protein ligase XIAP (Homo sapiens), sequence (P98170 whole entry, looked up): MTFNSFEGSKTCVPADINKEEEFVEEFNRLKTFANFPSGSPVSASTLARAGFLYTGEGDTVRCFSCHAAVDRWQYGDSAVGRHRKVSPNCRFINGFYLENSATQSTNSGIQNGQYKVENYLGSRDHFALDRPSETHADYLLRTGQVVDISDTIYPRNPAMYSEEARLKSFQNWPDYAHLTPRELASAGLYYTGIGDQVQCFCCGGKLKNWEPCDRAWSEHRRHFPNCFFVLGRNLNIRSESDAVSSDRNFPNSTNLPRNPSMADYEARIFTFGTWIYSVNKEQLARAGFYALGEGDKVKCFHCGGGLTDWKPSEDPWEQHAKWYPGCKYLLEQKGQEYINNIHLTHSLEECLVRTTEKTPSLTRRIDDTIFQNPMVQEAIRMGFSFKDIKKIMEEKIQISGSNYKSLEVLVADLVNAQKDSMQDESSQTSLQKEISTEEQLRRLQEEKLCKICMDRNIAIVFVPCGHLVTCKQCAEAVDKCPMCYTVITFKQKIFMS
# Dihydroorotate dehydrogenase (quinone), mitochondrial (Plasmodium falciparum (isolate 3D7)), sequence (Q08210 whole entry, looked up): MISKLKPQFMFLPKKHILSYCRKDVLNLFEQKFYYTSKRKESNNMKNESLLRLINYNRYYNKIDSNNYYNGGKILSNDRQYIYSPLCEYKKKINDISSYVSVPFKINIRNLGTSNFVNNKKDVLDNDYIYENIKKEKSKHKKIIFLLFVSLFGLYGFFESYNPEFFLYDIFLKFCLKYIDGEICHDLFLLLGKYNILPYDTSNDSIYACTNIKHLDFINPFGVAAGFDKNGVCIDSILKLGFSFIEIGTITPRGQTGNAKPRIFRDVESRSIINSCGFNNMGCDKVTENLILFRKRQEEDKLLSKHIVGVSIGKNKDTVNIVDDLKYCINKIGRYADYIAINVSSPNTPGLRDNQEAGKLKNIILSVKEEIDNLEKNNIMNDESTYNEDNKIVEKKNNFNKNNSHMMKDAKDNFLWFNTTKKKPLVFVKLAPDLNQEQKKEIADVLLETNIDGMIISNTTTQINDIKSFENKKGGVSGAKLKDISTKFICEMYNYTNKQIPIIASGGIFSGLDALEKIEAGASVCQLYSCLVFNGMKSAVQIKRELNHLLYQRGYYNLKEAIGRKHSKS
SMILES,z-score [1],z-score [2],z-score [3],composite z-score [4],z-score [5],z-score [6],z-score [7],z-score [8],z-score [9],composite z-score [10]
C=C(COC)C(=O)CC[C@H](OC(=O)c1ccccc1-c1ccccc1C(=O)O)c1ccc(CO)o1,-0.45,0.624 (inactive),-0.176 (inactive),-1.39 (inactive),1.85 (inactive),0.89 (inactive),-0.573 (inactive),-0.399 (inactive),-0.178,0.0402
C=CCNC(=O)[C@@H]1[C@H]2C(=O)O[C@H](c3ccccc3)[C@H](c3ccccc3)N2[C@H](c2ccc(O)cc2)[C@@]12C(=O)Nc1ccc(C#CCCO)cc12,0.917,-0.599 (inactive),0.343 (inactive),-0.489 (inactive),-0.212 (inactive),-0.769 (inactive),0.883 (inactive),-0.582 (inactive),1.32,-0.377
Cc1ccc(S[C@]2(C(=O)NCc3ccccc3)CC(=O)N(C3Cc4ccccc4C3)[C@@H]2c2ccc(CO)cc2I)cc1,-0.0974,-2.95 (inactive),-2.61 (inactive),-1.29 (inactive),0.761 (inactive),-2.63 (inactive),0.964 (inactive),1.52 (inactive),-1.89,-0.315
CO[C@H]1O[C@H](CO)[C@@H](OC(=O)Nc2ccc(C(F)(F)F)cc2)[C@H](OC(=O)Nc2ccccc2)[C@H]1OC(=O)Nc1ccccc1,-5.15,0.0673 (inactive),-6.47 (inactive),0.0214 (inactive),-0.276 (inactive),2.72 (inactive),0.201 (inactive),-1.17 (inactive),-6.11,0.166
COc1ccc([Si](C)(C)[C@@H]2[C@@H](CCO)O[C@]3(C(=O)N(Cc4ccccc4)c4ccc(N5C(=O)COc6ccccc65)cc43)[C@H]2C)cc1,1.52,2.09 (inactive),-0.657 (inactive),-0.0636 (inactive),1.2 (inactive),4.54 (inactive),-0.141 (inactive),-0.266 (inactive),-0.976,-0.0599
COC(=O)[C@@]1(Cc2ccc(OC)cc2)[C@H]2c3cc(C(=O)N(C)C)n(Cc4cc(C)n(C)n4)c3C[C@H]2CN1C(=O)c1ccccc1,-1.04,0.932 (inactive),-1.82 (inactive),-0.546 (inactive),0.992 (inactive),0.949 (inactive),-1.2 (inactive),-1.29 (inactive),-0.936,0.0018
COC(=O)[C@@]1(Cc2ccc(F)cc2)[C@H]2c3cc(C(=O)N(C)C)n(CCSCCO)c3C[C@H]2CN1C(=O)c1ccccc1,-0.234,-0.0857 (inactive),-0.42 (inactive),-0.467 (inactive),0.399 (inactive),0.0891 (inactive),-0.514 (inactive),-0.32 (inactive),-0.107,-0.234
COCCOC(=O)N1C(=O)[C@@]2(c3cc(C#Cc4ccc(OC)cc4)ccc31)[C@H](c1ccc(OCCO)cc1)N1[C@H](c3ccccc3)[C@H](c3ccccc3)OC(=O)[C@H]1[C@@H]2C(N)=O,-0.83,1.71 (inactive),-1.85 (inactive),-0.675 (inactive),3.36 (inactive),2.82 (inactive),0.721 (inactive),0.366 (inactive),-2.36,0.269
Cc1ccc(F)cc1S(=O)(=O)N[C@@H]1CCN(C(=O)c2ccc(OC(C)C)cc2)C1,0.157,-2.17 (inactive),0.554 (inactive),-0.431 (inactive),-0.165 (inactive),-0.455 (inactive),1.16 (inactive),0.427 (inactive),0.339,0.0336
Cc1ccccc1C(O)C1C=CC2C(=O)N(C)C(=O)C2N1Nc1ccc([N+](=O)[O-])cc1[N+](=O)[O-] (stereo not given),-0.138,1.09 (inactive),-0.729 (inactive),-0.286 (inactive),0.186 (inactive),0.446 (inactive),-0.456 (inactive),-0.401 (inactive),-0.963,-0.0172
COCCCNC(=O)[C@@]1(Cc2ccccc2CN=[N+]=[N-])N=C(c2ccc(OCCCO)cc2)O[C@H]1c1ccccc1N=[N+]=[N-],-0.208,-0.255 (inactive),-1.18 (inactive),1.13 (inactive),0.413 (inactive),0.587 (inactive),1.86 (inactive),1.08 (inactive),-2.65,-0.0592
COCCOC(=O)N1C(=O)[C@@]2(c3cc(C#CCNC(N)=O)ccc31)[C@H](c1ccc(OCCO)cc1)N1[C@H](c3ccccc3)[C@H](c3ccccc3)OC(=O)[C@H]1[C@@H]2C(=O)N1CCN(c2ncccn2)CC1,0.26,1.51 (inactive),-0.0528 (inactive),-0.239 (inactive),2.5 (inactive),2.05 (inactive),-0.157 (inactive),-0.327 (inactive),0.0246,0.1
CCOC(=O)C1=CCC(c2cccc(Cl)c2)O1 (stereo not given),0.482,-4.22 (inactive),0.402 (inactive),-0.863 (inactive),0.601 (inactive),-1.6 (inactive),0.484 (inactive),-0.16 (inactive),-0.0798,0.19
CN1C(=O)C2C=CC(C(O)COCc3ccccc3)N(Nc3ccccc3)C2C1=O (stereo not given),0.425,-0.396 (inactive),-0.825 (inactive),-0.284 (inactive),-0.0346 (inactive),0.328 (inactive),-0.925 (inactive),0.0813 (inactive),0.182,0.267
CN(C)C(=O)[C@]1(Cc2ccccc2N=[N+]=[N-])N=C(c2ccc(OCCCO)cc2)O[C@@H]1c1ccccc1CN=[N+]=[N-],2.37,-1.93 (inactive),-1.13 (inactive),-0.106 (inactive),-0.165 (inactive),-0.495 (inactive),0.804 (inactive),0.7 (inactive),-0.997,0.152
CO[C@H]1O[C@H](CO)[C@@H](OC(=O)Nc2cccc(F)c2)[C@H](OC(=O)Nc2ccc3c(c2)OCO3)[C@H]1OC(=O)Nc1ccc2c(c1)OCO2,-0.252,1.55 (inactive),-1.53 (inactive),-0.222 (inactive),1.38 (inactive),1.48 (inactive),1.49 (inactive),0.378 (inactive),-1.89,0.652
[N-]=[N+]=NCc1ccccc1[C@H]1OC(c2ccc(OCCCO)cc2)=N[C@@]1(Cc1ccccc1N=[N+]=[N-])C(=O)NCCN1CCOCC1,-0.634,-1.11 (inactive),-1.22 (inactive),1.15 (inactive),0.591 (inactive),1.41 (inactive),-0.0057 (inactive),-0.357 (inactive),-1.17,-0.0414
COc1ccc(CCNC(=O)[C@@H]2c3ccccc3C(=O)N(Cc3ccccc3)[C@H]2c2ccc(CO)cc2)cc1,0.713,-0.996 (inactive),-2.71 (inactive),-0.489 (inactive),0.801 (inactive),-0.539 (inactive),1.62 (inactive),1.78 (inactive),-0.648,-0.0272
COC(=O)[C@]1(Cc2ccccc2CN=[N+]=[N-])N=C(c2ccc(OCCCO)cc2)O[C@@H]1c1ccccc1,-2.08,1.42 (inactive),-4.5 (inactive),2.51 (inactive),0.948 (inactive),3.06 (inactive),0.286 (inactive),-0.865 (inactive),-5.26,-0.184
CC(C)CCC[C@@H](C)[C@H]1CC[C@@]2(C)C3=C(CC[C@]12C)[C@@]1(C)CC[C@H](OC(=O)c2ccc(N)cc2)C(C)(C)C1CC3 (stereo not given in full),-0.322,-0.863 (inactive),0.467 (inactive),-2.03 (inactive),0.589 (inactive),-2.11 (inactive),0.965 (inactive),1.16 (inactive),0.826,0.45
O=C(C=C(CC(O)c1cccc(Cl)c1)OCCF)OCCF (stereo not given),-0.0453,-1.47 (inactive),0.0592 (inactive),-2.48 (inactive),-0.777 (inactive),-1.33 (inactive),-0.0441 (inactive),1.04 (inactive),0.335,0.237
CC(C)N1CC=CC23O[C@@H]4C=CCOC(=O)[C@@H]4[C@H]2C(=O)N(CCCCCCO)[C@@H]3C1=O (stereo not given in full),0.821,0.562 (inactive),-0.581 (inactive),-1.07 (inactive),0.165 (inactive),-0.21 (inactive),0.412 (inactive),0.24 (inactive),0.704,0.0342
C=C[C@@H](O)[C@H]1CC(c2ccccc2)=NO1,0.0502,-2.38 (inactive),0.325 (inactive),-0.344 (inactive),-0.496 (inactive),-0.2 (inactive),-0.105 (inactive),0.194 (inactive),1.08,-0.0473
Cc1cc(C)c(C(O)C2C=CC3C(=O)N(c4ccccc4)C(=O)C3N2Nc2ccc([N+](=O)[O-])cc2)c(C)c1 (stereo not given),-0.221,0.414 (inactive),-0.237 (inactive),-0.212 (inactive),1.64 (inactive),0.258 (inactive),-0.777 (inactive),-0.624 (inactive),0.0375,0.0827
CC(C)C(CO)N1C(=O)[C@@H]2[C@H]3C(=O)OCC=C[C@H]3OC23C=CCN(CCN2CCOCC2)C(=O)[C@@H]13 (stereo not given in full),-0.173,0.306 (inactive),-0.505 (inactive),0.395 (inactive),-0.814 (inactive),1.21 (inactive),-0.934 (inactive),-1.06 (inactive),-0.371,-0.518
